From PubChem BioAssay
TEAD-YAP block: TEAD-YAP interaction inhibition | HEK-TIYL cells, TEAD-Gal4/YAP UAS-luciferase luminescence | inhibition, % at 9.12 µM | actives 1.4% (n = 640,000); in the data active means inhibition above about 32%
GPR151 activ: human GPR151 activation; Q8TDV0; PathHunter beta-arrestin GPR151 cells, luminescence; activation, % at 11.2 µM; actives 1% (n = 650,000); in the data active means activation above about 4.9%
FBW7 act: activators of human E3 ligase FBW7 | Q969H0 | AlphaScreen FBW7–phospho-cyclin E peptide binding, activator screen | normalized activity (activation), % at 26.1 µM | actives 0.13% (n = 650,000); in the data active means normalized activity above about 1.9%;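 further: purified mutant Fbw7 with reduced substrate affinity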
Target sequence (Q969H0 whole entry, looked up): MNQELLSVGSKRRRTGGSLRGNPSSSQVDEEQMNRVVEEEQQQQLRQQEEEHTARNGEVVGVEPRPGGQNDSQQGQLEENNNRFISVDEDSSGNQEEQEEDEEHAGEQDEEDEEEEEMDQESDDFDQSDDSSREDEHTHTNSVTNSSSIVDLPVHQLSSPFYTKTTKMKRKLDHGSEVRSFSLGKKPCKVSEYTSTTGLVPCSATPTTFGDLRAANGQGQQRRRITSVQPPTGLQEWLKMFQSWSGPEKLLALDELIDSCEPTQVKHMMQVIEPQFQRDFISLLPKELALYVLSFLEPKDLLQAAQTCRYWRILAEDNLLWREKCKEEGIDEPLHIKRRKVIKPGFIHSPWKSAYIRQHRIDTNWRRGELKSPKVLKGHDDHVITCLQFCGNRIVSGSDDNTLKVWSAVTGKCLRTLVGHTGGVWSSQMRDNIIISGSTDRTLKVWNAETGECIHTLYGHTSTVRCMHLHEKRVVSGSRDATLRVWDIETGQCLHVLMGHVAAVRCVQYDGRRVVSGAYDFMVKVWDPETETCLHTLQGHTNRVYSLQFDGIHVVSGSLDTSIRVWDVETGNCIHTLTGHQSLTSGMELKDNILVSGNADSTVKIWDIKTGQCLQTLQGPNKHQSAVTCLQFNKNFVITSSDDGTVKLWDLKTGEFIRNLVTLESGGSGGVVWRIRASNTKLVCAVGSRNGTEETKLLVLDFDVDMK
MITF primary: blocks human microphthalmia-associated transcription factor | inhibition, % at 2.6 µM | O75030 | actives 0.91% (n = 650,000) | AlphaScreen MITF homodimerization, bead proximity signal | AID 1259374; in the data active means inhibition above about 50%
MITF inh conf: human MITF inhibition, confirmation | shares compounds with MITF primary | AlphaScreen MITF homodimerization, biotin/His-MITF beads | inhibition, % at 2.6 µM | actives 16% (n = 4,700) | AID 1259372;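 active means inhibition above a cutoff derived from the DMSO control wells, cut at about 28% in these data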;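 further: inhibitors lower the bead chemiluminescence by keeping MITF from dimerizing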
AS interf DR: counter-screen: compounds optically interfering with AlphaScreen; shares compounds with MITF primary; AlphaScreen optical interference counterscreen, cell-free; IC50, µM; actives 6% (n = 480); AID 1259373; call rule not given here
AS interf ctr: counter-screen: compounds optically interfering with AlphaScreen. shares compounds with MITF primary. LysRS AlphaScreen counterscreen, signal interference, triplicate. inhibition, % at 2.6 µM. actives 7.6% (n = 4,700);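 active means inhibition above a cutoff derived from the DMSO control wells, cut at about 30% in these data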
Each line names hits and unclear results; the compound was inactive in the other large screens (follow-up assays come after a bar, where shown). A selection: hits, their analogues and other compounds. The true share with any hit is near 3.4%.

Cc1cc(SCC(=O)NC2CCCCC2)nc(=O)[nH]1	none
CC[C@H](C)[C@@H]1NC(=O)[C@H]2CN(C(=O)Oc3ccc(F)cc3)CCN2C1=O	none
Cn1cc(CNC2CCN(c3ccc(C(=O)N4CCc5ccccc5C4)cc3)CC2)cn1	none
Nc1cccc(-c2ccc(C(=O)NCc3cccnc3)s2)c1	none
O=C(Nc1nnc(SCc2ccccc2)s1)c1cccs1	none
COc1ccc(-c2ncn(-c3ccc(Nc4ncc5ccc(-c6cnn(C)c6)cc5n4)cc3)n2)cn1	MITF primary 55 | MITF inh conf inactive | AS interf ctr inactive
CCCCC(=O)Nc1cc(OC)c(NC(=S)NC)cc1OC	MITF primary 75 | MITF inh conf inactive | AS interf ctr inactive
COCCNCC(=O)Nc1ccc(N2CCCCC2)cc1	MITF primary 61 | MITF inh conf inactive | AS interf ctr inactive
c1ccc2sc(N3CCN(c4nc5cc6c(cc5s4)OCCO6)CC3)nc2c1	none
Cc1cc(C)cc(-n2c(SCC(=O)Nc3nccs3)nnc2-c2cccnc2)c1	MITF primary 58 | MITF inh conf inactive | AS interf ctr inactive
O=S(=O)(c1ccccc1)N1CCN(Cc2ccccc2Br)CC1	MITF primary 73 | MITF inh conf inactive | AS interf ctr inactive
NC(=O)c1ccc(-c2csc3ccccc23)s1	none
O=C(NCCCN1CCOCC1)c1ccc2nc(-c3ccco3)c(-c3ccco3)nc2c1	none
Oc1ccc(CCNc2nc(Nc3nccc4ccccc34)nc3c2ncn3C2CCCCC2)cc1	none
COc1ccc(-n2c(CN3CCSCC3)n[nH]c2=S)cc1	MITF primary 71.3 | MITF inh conf inactive | AS interf ctr inactive
CCC(=O)Nc1nn2c(-c3ccc(OC)c(OC)c3)nnc2s1	none
CCN1CCN(CC(=O)N/N=C/c2ccccc2)CC1	MITF primary 70.2 | MITF inh conf inactive | AS interf ctr inactive
CCCOc1ccc(N)cc1N	MITF primary 57 | MITF inh conf 110 | AS interf DR inactive | AS interf ctr inactive
CSc1ccccc1NC(=O)CC1Sc2ccc(C(F)(F)F)cc2NC1=O (stereo not drawn)	MITF primary 55.6 | MITF inh conf inactive | AS interf ctr inactive
CCC(C(=O)NCc1ccccc1C)n1nc(C)n2c(cc3occc32)c1=O (stereo not drawn)	none
COc1ccc(OC)c(CN2CCSCC2)c1	none
O=C(Cc1ccccc1)N1CCC(N2CCN(Cc3ccccc3)CC2)CC1	MITF primary 65.6 | MITF inh conf inactive | AS interf ctr inactive
CCCCCc1ccc(-c2ccc(C(=O)Oc3ccc(CC)cc3)cc2)nc1	none
COc1ccc(C(CNCC(O)COCC2=CCC3CC2C3(C)C)N(C)C)cc1 (stereo not drawn)	MITF primary 73.2 | MITF inh conf inactive | AS interf ctr 31.4
CN1CCC(N(C)CC(O)COCc2ccccc2Cl)CC1 (stereo not drawn)	MITF primary 86.8 | MITF inh conf inactive | AS interf ctr inactive
COc1cccc(CC2(CO)CCN(C(=O)Cn3cnnn3)CC2)c1	none
O=[N+]([O-])c1ccccc1CN1CCN(CC2CC=CCC2)CC1 (stereo not drawn)	MITF primary 65.7 | MITF inh conf inactive | AS interf ctr inactive
CCN1C(=O)/C(=N\N2C(=O)CSC2=S)c2ccccc21	none
CC(C)C[C@@H]1NC(=O)[C@H]2CN(C(=O)NC3CCCCC3)CCN2C1=O	MITF primary 80 | MITF inh conf 75 | AS interf DR inactive | AS interf ctr inactive
O=C(CN1CCC(Cn2cnc3ccccc32)CC1)Nc1cccc(F)c1	MITF primary 54 | MITF inh conf inactive | AS interf ctr inactive
Cc1nc2sc(C(=O)OCCN3C(=O)c4ccccc4C3=O)c(C)c2c(=O)[nH]1	none
O=S(=O)(c1ccccc1)N1CCN(CC2CC=CCC2)CC1 (stereo not drawn)	MITF primary 52.1 | MITF inh conf inactive | AS interf ctr inactive
O=C(c1cccc([N+](=O)[O-])c1)c1ccc2c(c1)C(=O)N(c1cc(Cl)ccc1O)C2=O	none
O=S(=O)(c1ccc2ccccc2c1)N1CCN(Cc2ccccc2)CC1	none
CC(C)N(C(=O)Cc1ccc([N+](=O)[O-])cc1)C(C)C	none
c1ccc2c(c1)ncn2CC1CCN(Cc2cn3ccccc3n2)CC1	MITF primary 89.2 | MITF inh conf 28.6 | AS interf DR inactive | AS interf ctr inactive
COc1cccc(NC(=O)Cn2cc(C(=O)c3ccccc3)c(=O)c3cc(Cl)ccc32)c1	none
Cc1ccc(C)c(OCC(=O)N/N=C\c2cccn2C)c1	none
OC1CCN(Cc2cccc(Oc3ccccc3)c2)CC1	none
COc1cccc(C(=O)N2c3ccccc3NC(=O)CC2C)c1 (stereo not drawn)	none
c1ccc(C(CN2CCOCC2)c2ccccc2)cc1	MITF primary 57 | MITF inh conf inactive | AS interf ctr inactive
O=C(O)c1cc(-c2ccc(O)c(O)c2)nc2n[nH]c(-c3ccc(F)cc3)c12	none
O=C(c1cccnc1)N1CCN(Cc2cccc(Br)c2)CC1	MITF primary 65.1 | MITF inh conf inactive | AS interf ctr inactive
Cc1sc2ncn(CC(=O)NCC(=O)N3CCN(c4ccc(F)cc4)CC3)c(=O)c2c1C	MITF primary 68.2 | MITF inh conf inactive | AS interf ctr inactive
COc1cc(CN2CCN(Cc3cccc(Cl)c3)CC2)cc(OC)c1OC	MITF primary 68.7 | MITF inh conf inactive | AS interf ctr inactive
COc1cc(CN2CCC(c3nc(-c4ccccc4)no3)CC2)cc(OC)c1	none
CC(C)CNC(=O)C(=O)Nc1ccc(Cl)cc1	none
Cc1nn(C2CCS(=O)(=O)C2)c(Cl)c1CNCCCOC(C)C (stereo not drawn)	MITF primary 51.2 | MITF inh conf inactive | AS interf ctr inactive
COc1ccc(NC(=O)CSCc2cc(=O)[nH][nH]2)cc1	none
CCCCC(CCCC)(Nc1ccc(F)c(F)c1)C(=O)NNc1ccccc1	MITF primary 60.9 | MITF inh conf inactive | AS interf ctr inactive
CCN(CC)C(=O)C1CCCN(c2nc(Nc3ccc(NC(C)=O)cc3)c3[nH]cnc3n2)C1 (stereo not drawn)	none
COc1cc(CN2CCN(Cc3ccccc3Cl)CC2)c([N+](=O)[O-])cc1OC	MITF primary 82 | MITF inh conf inactive | AS interf ctr inactive
O=C(COc1ccc(I)cc1)NCc1ccc2c(c1)OCO2	none
CC(C(=O)c1ccccc1)C1(O)C(=O)N(Cc2ccc(Cl)cc2)c2ccccc21 (stereo not drawn)	none
Clc1ccc(OCCCCN2CCNCC2)c(Br)c1	MITF primary 79 | MITF inh conf inactive | AS interf ctr inactive
Cc1ccc(OCCN2CC(C)OC(C)C2)c(Cl)c1 (stereo not drawn)	MITF primary 64.5 | MITF inh conf inactive | AS interf ctr inactive
CCOc1c(Br)cc(C(N)=O)cc1OC	none
COc1ccc(CN2CCN(Cc3ccccc3F)CC2)cc1OC	MITF primary 79.2 | MITF inh conf inactive | AS interf ctr inactive
